Calls of active or inactive are those of the source. How the source made its calls: active means hit-call score of the fitted dose curve at least 0.9, where 1 is the maximum; inactive means score below 0.9.
How the values were obtained:
[1] = molecular target: CCAAT/enhancer-binding protein beta (Homo sapiens) (UniProt P17676); test: ATG_C_EBP_CIS: Attagene CIS-FACTORIAL HepG2 Assay for human CCAAT/Enhancer Binding Protein (C/EBP) beta (AID 2282927); conditions: HepG2 Attagene cis-factorial transcription factor reporter; actives raise or lower the signal
CCAAT/enhancer-binding protein beta (Homo sapiens), sequence (P17676 whole entry, looked up): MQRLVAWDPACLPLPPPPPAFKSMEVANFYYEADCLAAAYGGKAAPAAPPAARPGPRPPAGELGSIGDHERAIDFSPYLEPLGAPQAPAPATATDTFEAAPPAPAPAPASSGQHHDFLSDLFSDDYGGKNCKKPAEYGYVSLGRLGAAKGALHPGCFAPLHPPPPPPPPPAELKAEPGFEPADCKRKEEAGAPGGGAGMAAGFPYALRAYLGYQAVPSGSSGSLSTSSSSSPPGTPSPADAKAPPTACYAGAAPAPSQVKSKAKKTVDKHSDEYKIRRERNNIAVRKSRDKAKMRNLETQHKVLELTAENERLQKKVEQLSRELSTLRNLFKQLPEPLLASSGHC
Method in brief: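 HepG2 transiently transfected with multiplexed reporter units under cis-regulatory promoters reporting endogenous C/EBPb activity. After 24 h exposure, reporter mRNA assayed by RT-PCR, fluorescent labelling, HpaI digestion and capillary electrophoresis; bidirectional fitting versus DMSO.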

[2] = ATG_CMV_CIS: Attagene CIS-FACTORIAL HepG2 Assay for human CMV (Internal Marker) (AID 2282928); conditions: HepG2 CMV promoter reporter, transcription factor profiling; actives raise or lower the signal;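 further: endpoint acts as a background internal control marker rather than a target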
Method in brief: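 HepG2 cells transiently transfected with multiple cis-regulated reporter units; 24 h compound exposure. Reporter mRNA quantified by RT-PCR, 6-FAM primer-extension labeling, HpaI digestion and capillary electrophoresis; bidirectional fitting against DMSO baseline.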

[3] = ATG_DR4_LXR_CIS: Attagene CIS-FACTORIAL HepG2 Assay for human Liver X Receptor (LXR), DR4 submotif (AID 2282929); conditions: HepG2 Attagene DR4 cis-reporter, mRNA transcription; actives raise or lower the signal
Method in brief: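 Transiently transfected HepG2 liver cells; cis-regulated reporters; 24 h dosing. RT-PCR plus CE read-out of reporter mRNA. DMSO baseline, bidirectional curve fitting.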

[4] = ATG_AP_1_CIS: Attagene CIS-FACTORIAL HepG2 Assay for human Activator Protein 1 (AP-1) (AID 2282931); conditions: HepG2 Attagene cis-factorial AP-1 reporter mRNA; actives raise or lower the signal
Method in brief: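 We transfected HepG2 cells transiently with a set of cis-regulated reporter transcription units, dosed them for 24 h, and quantified reporter mRNA via RT-PCR and capillary electrophoresis, scoring gain or loss of signal relative to DMSO.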

[5] = ATG_AP_2_CIS: Attagene CIS-FACTORIAL HepG2 Assay for human Activator Protein 2 (AP-2) (AID 2282932); conditions: HepG2 AP-2 cis-reporter, Attagene transcription factor profiling; actives raise or lower the signal
Method in brief: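 HepG2 cells transiently transfected with cis-element reporter units and exposed for 24 h. Reporter mRNA measured by RT-PCR, FAM labelling, HpaI digestion and capillary electrophoresis. Changes in either direction fitted relative to DMSO.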

[6] = ATG_BRE_CIS: Attagene CIS-FACTORIAL HepG2 Assay for human Bone Morphogenetic Protein (BMP) Response Element (BRE) (AID 2282933); conditions: HepG2 BMP response element reporter, Attagene transcription factor profiling; actives raise or lower the signal
Method in brief: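 Gain- or loss-of-signal was derived by bidirectional fitting against DMSO controls. The signal came from reporter mRNA, measured by RT-PCR and capillary electrophoresis, in HepG2 cells transiently carrying multiple reporter units and dosed for 24 h.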

[7] = molecular target: Transcription factor E2F1 (Homo sapiens) (UniProt Q01094); test: ATG_E2F_CIS: Attagene CIS-FACTORIAL HepG2 Assay for human E2F Transcription Factor 1 (AID 2282935); conditions: HepG2 Attagene cis-reporter, E2F reporter RNA transcripts; actives raise or lower the signal
Transcription factor E2F1 (Homo sapiens), sequence (Q01094 whole entry, looked up): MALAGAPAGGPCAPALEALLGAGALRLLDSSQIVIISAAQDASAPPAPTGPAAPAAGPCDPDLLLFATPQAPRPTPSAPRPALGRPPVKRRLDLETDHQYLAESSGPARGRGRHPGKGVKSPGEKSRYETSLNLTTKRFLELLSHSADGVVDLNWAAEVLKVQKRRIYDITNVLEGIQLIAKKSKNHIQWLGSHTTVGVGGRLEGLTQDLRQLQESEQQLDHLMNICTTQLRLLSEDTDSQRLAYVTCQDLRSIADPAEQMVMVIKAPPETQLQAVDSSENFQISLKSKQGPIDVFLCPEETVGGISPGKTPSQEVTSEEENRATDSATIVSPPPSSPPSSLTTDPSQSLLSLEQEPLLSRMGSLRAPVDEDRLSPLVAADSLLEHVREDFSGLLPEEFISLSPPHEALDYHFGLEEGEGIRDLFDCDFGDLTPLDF
Method in brief: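 Endogenous E2F1 activity read through cis-promoter reporter units transfected into HepG2. After 24 h compound treatment, reporter mRNA measured by RT-PCR, HpaI digestion and capillary electrophoresis. Bidirectional fit versus DMSO.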

[8] = ATG_E_Box_CIS: Attagene CIS-FACTORIAL HepG2 Assay for human Enhancer Box (E-box) (AID 2282936); conditions: HepG2 E-box cis-reporter transcription, actives raise or lower the signal
Method in brief: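 HepG2 cells transiently transfected with multiplexed cis-element reporter units, dosed 24 h; reporter mRNA quantified by RT-PCR, 6-FAM labelling, HpaI digestion and capillary electrophoresis. E-box (USF1) signal fitted bidirectionally vs DMSO.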

[9] = ATG_M_61_CIS: Attagene CIS-FACTORIAL HepG2 Assay for M61 Transcription Factor (Internal Marker) (AID 2282937); conditions: HepG2 Attagene CIS-FACTORIAL M61 internal marker reporter; actives raise or lower the signal
Method in brief: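 Multiplexed reporter mRNA assay, HepG2 human hepatoma cells, 24 h treatment. Signal: FAM-labelled, HpaI-digested RT-PCR fragments by CE. Fit: bidirectional, baseline DMSO.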

[10] = ATG_EGR_CIS: Attagene CIS-FACTORIAL HepG2 Assay for human Early Growth Response 1 (EGR1) (AID 2282938); conditions: HepG2 Attagene CIS-FACTORIAL EGR reporter mRNA; actives raise or lower the signal
Method in brief: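 Multiplexed cis-reporter system in human hepatoma HepG2 cells, transiently transfected. Cells are dosed for 24 h; reporter transcripts are amplified, fluorescently tagged and sized by capillary electrophoresis, with DMSO as negative control.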

[11] = ATG_M_19_CIS: Attagene CIS-FACTORIAL HepG2 Assay for M19 Transcription Factor (Internal Marker) (AID 2282939); conditions: HepG2 Attagene CIS-FACTORIAL M19 internal marker reporter; actives raise or lower the signal
Method in brief: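 Following a 24 h exposure, RNA from transfected HepG2 cells was reverse-transcribed, PCR-amplified with reporter-specific primers, end-labelled with 6-FAM and HpaI-digested before capillary separation. Values represent gain or loss versus DMSO.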

[12] = molecular target: Hepatocyte nuclear factor 3-beta (Homo sapiens) (UniProt Q9Y261); test: ATG_FoxA2_CIS: Attagene CIS-FACTORIAL HepG2 Assay for human Forkhead box A2 (FOXA2) (AID 2282942); conditions: HepG2 cis-reporter transcription factor activity, 24 h; actives raise or lower the signal
Hepatocyte nuclear factor 3-beta (Homo sapiens), sequence (Q9Y261 whole entry, looked up): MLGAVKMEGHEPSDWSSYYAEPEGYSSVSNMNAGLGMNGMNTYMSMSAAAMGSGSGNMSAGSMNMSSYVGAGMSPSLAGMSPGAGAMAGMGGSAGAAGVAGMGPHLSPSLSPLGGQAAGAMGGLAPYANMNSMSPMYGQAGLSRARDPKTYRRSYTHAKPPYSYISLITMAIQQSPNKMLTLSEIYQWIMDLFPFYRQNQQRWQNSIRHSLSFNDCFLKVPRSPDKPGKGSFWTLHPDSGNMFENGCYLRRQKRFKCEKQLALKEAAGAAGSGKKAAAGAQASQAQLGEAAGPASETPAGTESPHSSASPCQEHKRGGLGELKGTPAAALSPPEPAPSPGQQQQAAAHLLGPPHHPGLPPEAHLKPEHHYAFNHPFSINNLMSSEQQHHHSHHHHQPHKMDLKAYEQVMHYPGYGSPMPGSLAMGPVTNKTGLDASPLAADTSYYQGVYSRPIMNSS
Method in brief: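 Multiplexed cis-element reporter assay in transiently transfected HepG2. Twenty-four hours post-dosing, RNA was reverse-transcribed, amplified, FAM-labelled, HpaI-digested and separated by CE. Activity gain or loss relative to DMSO.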

[13] = ATG_FoxO_CIS: Attagene CIS-FACTORIAL HepG2 Assay for human Forkhead box O (FoxO) (AID 2282943); conditions: HepG2 Attagene cis-reporter, FoxO element, mRNA; actives raise or lower the signal
Method in brief: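 HepG2 cells transiently transfected with cis-element-driven reporter units report endogenous FoxO activity. After 24 h chemical exposure, reporter mRNA quantified by RT-PCR, fluorescent labeling, HpaI digestion and capillary electrophoresis; bidirectional fit versus DMSO.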

[14] = ATG_GATA_CIS: Attagene CIS-FACTORIAL HepG2 Assay for human GATA Binding Protein (AID 2282944); conditions: HepG2 GATA cis-element reporter, Attagene multiplex mRNA; actives raise or lower the signal
Method in brief: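 DMSO serves as negative control and baseline for bidirectional fitting of reporter mRNA changes. HepG2 cells bearing transiently transfected cis-promoter reporters were exposed 24 h; transcripts detected via RT-PCR and capillary electrophoresis.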

[15] = ATG_GLI_CIS: Attagene CIS-FACTORIAL HepG2 Assay for human Zinc Finger Protein GLI1 (AID 2282945); conditions: HepG2, Attagene cis-factorial reporter mRNA, GLI element; actives raise or lower the signal
Method in brief: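 Transiently transfected HepG2 cells report endogenous transcription factor activity via cis-element-driven reporter units. After 24 h compound exposure, reporter mRNA was measured by RT-PCR with capillary electrophoresis; bidirectional fitting against DMSO baseline.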

[16] = molecular target: Retinoic acid receptor alpha (Homo sapiens) (UniProt P10276); test: ATG_DR5_RAR_CIS: Attagene CIS-FACTORIAL HepG2 Assay for human Retinoic Acid Receptor Alpha (RARE), DR5 submotif (AID 2282934); conditions: HepG2 Attagene cis-factorial RARE DR5 reporter, mRNA; actives raise or lower the signal
Retinoic acid receptor alpha (Homo sapiens), sequence (P10276 whole entry, looked up): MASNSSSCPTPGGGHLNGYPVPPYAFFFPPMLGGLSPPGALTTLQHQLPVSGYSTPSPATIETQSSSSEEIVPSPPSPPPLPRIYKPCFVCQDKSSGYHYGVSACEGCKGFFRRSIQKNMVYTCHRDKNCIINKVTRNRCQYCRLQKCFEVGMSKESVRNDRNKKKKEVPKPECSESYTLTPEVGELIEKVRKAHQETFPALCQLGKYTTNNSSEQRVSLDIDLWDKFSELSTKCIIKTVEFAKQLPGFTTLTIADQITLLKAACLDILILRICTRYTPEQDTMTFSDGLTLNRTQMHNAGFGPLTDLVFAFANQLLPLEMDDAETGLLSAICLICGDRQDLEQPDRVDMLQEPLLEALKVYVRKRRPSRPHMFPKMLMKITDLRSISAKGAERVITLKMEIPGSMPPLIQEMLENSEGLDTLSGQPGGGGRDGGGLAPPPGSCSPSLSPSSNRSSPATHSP
Method in brief: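 HepG2 cells transiently transfected with multiplexed reporter units; DR5 cis-element drives reporter through endogenous transcription factors. After 24 h dosing, reporter mRNA quantified by RT-PCR, fluorescent labeling, HpaI digestion and capillary electrophoresis; bidirectional fitting versus DMSO.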

[17] = molecular target: Aryl hydrocarbon receptor (Homo sapiens) (UniProt P35869); test: ATG_Ahr_CIS: Attagene CIS-FACTORIAL HepG2 Assay for human Aryl Hydrocarbon Receptor (Ahr) (AID 2282930); conditions: HepG2 AhR cis-factorial reporter transcription; actives raise or lower the signal
Aryl hydrocarbon receptor (Homo sapiens), sequence (P35869 whole entry, looked up): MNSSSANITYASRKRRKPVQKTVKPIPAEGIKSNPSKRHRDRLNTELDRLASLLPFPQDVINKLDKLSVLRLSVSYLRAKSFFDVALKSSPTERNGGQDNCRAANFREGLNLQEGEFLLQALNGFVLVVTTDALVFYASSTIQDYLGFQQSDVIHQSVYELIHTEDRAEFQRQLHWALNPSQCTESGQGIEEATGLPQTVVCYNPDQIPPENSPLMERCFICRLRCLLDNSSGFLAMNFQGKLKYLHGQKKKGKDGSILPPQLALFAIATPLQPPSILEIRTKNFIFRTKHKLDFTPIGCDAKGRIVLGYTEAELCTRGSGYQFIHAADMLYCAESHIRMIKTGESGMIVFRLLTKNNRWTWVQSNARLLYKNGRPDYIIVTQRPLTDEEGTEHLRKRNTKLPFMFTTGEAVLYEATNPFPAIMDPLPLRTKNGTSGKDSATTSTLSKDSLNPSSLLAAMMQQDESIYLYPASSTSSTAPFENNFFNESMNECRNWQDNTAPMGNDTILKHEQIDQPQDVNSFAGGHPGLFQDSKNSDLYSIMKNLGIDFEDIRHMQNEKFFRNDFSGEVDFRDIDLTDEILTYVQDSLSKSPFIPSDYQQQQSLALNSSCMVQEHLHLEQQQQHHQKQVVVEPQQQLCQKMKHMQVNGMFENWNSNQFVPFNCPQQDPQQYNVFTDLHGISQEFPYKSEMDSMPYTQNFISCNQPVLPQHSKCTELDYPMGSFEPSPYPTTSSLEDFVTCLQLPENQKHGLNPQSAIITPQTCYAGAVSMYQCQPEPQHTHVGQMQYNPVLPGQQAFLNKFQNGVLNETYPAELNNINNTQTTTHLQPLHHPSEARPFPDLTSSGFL
Method in brief: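 HepG2 cells transiently transfected with cis-element-driven multiplexed reporter units; endogenous AhR activity read as reporter mRNA 24 h after dosing, via RT-PCR, 6-FAM labelling, HpaI digestion and capillary electrophoresis. Bidirectional fit relative to DMSO.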

[18] = ATG_Ets_CIS: Attagene CIS-FACTORIAL HepG2 Assay for human Erythroblast Transformation Specific (ETS) (AID 2282941); conditions: HepG2 ETS cis-reporter transcription, actives raise or lower the signal
Method in brief: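 HepG2 cells transiently transfected with cis-promoter reporter transcription units were dosed for 24 h; reporter mRNA was measured by RT-PCR, 6-FAM primer extension, HpaI digestion and capillary electrophoresis, with bidirectional fitting against DMSO baseline.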

Measured: AC50

CCC1CCCCC1
not listed: [16] | [17] | [18]
inactive: all other assays above

COc1cc(CCC(C)=O)ccc1O
not listed: [17] | [18]
inactive: all other assays above

CC(C)=CCCC(C)CCOC=O (configuration not stated)
inactive: all assays above

CCC(C)=O
inactive: all assays above

FC(F)(F)COCC(F)(F)F
not listed: [16]
inactive: all other assays above

Cc1ccc(OC(=O)c2ccccc2O)cc1
active: [4] 122 µM
not listed: [7]
inactive: all other assays above

COc1ccc(COC(C)=O)cc1
not listed: [7] | [8]
inactive: all other assays above

CCCCCCCCC=CCCCCCCCC1=NCCN1CCO
active: [2] 48.2 µM | [3] 40.6 µM | [4] 100 µM | [7] 26.1 µM | [12] 25.7 µM
not listed: [8] | [14] | [18]
inactive: all other assays above

CCC1(c2ccccc2)C(=O)NCNC1=O
not listed: [3] | [7] | [16]
inactive: all other assays above

O=c1c(O)c(-c2ccc(O)cc2)oc2cc(O)cc(O)c12
active: [2] 9.22 µM
inactive: all other assays above

CCCC(=O)OCCc1ccccc1
not listed: [14]
inactive: all other assays above

C=C(CC(=O)O)C(=O)O
inactive: all assays above

CCCCCCC(O)CCCCCCCCCCC(=O)O (configuration not stated)
not listed: [14]
inactive: all other assays above

CC(=O)Nc1ccc(C(=O)CCl)cc1
active: [3] 12.9 µM | [4] 56.5 µM | [5] 7.19 µM | [8] 20.6 µM
not listed: [7]
inactive: all other assays above

C=C(C)C(=O)OCCOCCOCCOC(=O)C(=C)C
inactive: all assays above

Source: PubChem BioAssay (EPA / NIEHS)
